The values below come from PubChem BioAssay (NCATS).

The nature of experiment [1]: qHTS for Inhibitors of Plasmodium falciparum (DD2) proliferation (AID 504314). The method, boiled down:
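SYBR Green growth assay: 72 h compound exposure of infected red cells (2.5% hematocrit, 0.3% parasitemia), then lysis and overnight dye staining, fluorescence 485/535 nm. Values scaled between DMSO and 0.29 uM artemisinin controls.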
In general terms: qHTS replaces the single test concentration by a dilution series.

Experiment [2] is described as follows: qHTS for Inhibitors of Plasmodium falciparum (7G8) proliferation (AID 504316). The method, boiled down:
(§1)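 Parasite growth measured as SYBR Green DNA fluorescence (ex 485, em 535 nm) after overnight lysis following 72 h culture at 37 °C, 0.3% parasitemia, 2.5% hematocrit. Values normalized against DMSO and 0.29 uM artemisinin controls, with plate-stack correction.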

Experiment [3] is described as follows: qHTS for Inhibitors of Plasmodium falciparum (HB3) proliferation (AID 504318). The method, boiled down: as §1
Experiment [4] relates to Zika virus NS2B-NS3 protease (linked construct). The experiment in a line: Primary screen NINDS Rhodamine qHTS for Zika virus inhibitors (AID 1347160). In short, it runs like this: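 Rhodamine110-peptide cleavage (1.5 µM substrate) by 25 nM linked NS2B-NS3 enzyme at pH 8.0 (Tris, Tween 20), after 15 min RT preincubation with compounds; 15-min fluorescence change normalized to controls and Hill-fitted.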

Experiment [5] is described as follows: OV-KATE Cancer Cell Toxicity qHTS against the NCATS CANVASS Library (AID 1347345). In short, it runs like this: (§2)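 Bortezomib titration and single-dose wells served as plate controls. Test compounds, 11 points, acted on 1000 cells/well for 72 h at 37 degrees C; CellTiter-Glo luminescence quantified remaining viable cells.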
Experiment [6] can be described thus: HPAF-II Cancer Cell Toxicity qHTS against the NCATS CANVASS Library (AID 1347346). In short, it runs like this:
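First, HPAF-II cells are plated (1000 cells/well) and held 4 h at 37 degrees C. Next, compounds are pin-transferred as an 11-point series. After 72 h, CellTiter-Glo is added and luminescence measured.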

The nature of experiment [7]: OV-SAHO Cancer Cell Toxicity qHTS against the NCATS CANVASS Library (AID 1347348). The method, boiled down:
as §2

Experiment [8] in a line: Panc-1005 Cancer Cell Toxicity qHTS against the NCATS CANVASS Library (AID 1347349). In short, it runs like this:
as §2

Experiment [9] is described as follows: SW1088 Cancer Cell Toxicity qHTS against the NCATS CANVASS Library (AID 1347350). In short, it runs like this:
as §2

Experiment [10] can be described thus: U-118MG Cancer Cell Toxicity qHTS against the NCATS CANVASS Library (AID 1347351). In short, it runs like this: as §2
Experiment [11] can be described thus: COV-362 Cancer Cell Toxicity qHTS against the NCATS CANVASS Library (AID 1347352). The method, boiled down: (§3)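 First, 1000 cells go into each well and rest for 4 hours. Next, an 11-point dilution range is pinned in. Plates then incubate 72 hours before CellTiter-Glo addition and luminescence reading.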
The nature of experiment [12]: A2780 Cisplatin Sensitive Ovarian Cancer Cell Toxicity qHTS against the NCATS CANVASS Library (AID 1347353). The method, boiled down:
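Cells are plated at 750 per well and rest for 4 hours. Compounds are added across eleven concentrations, and incubated 72 hours before ATP is quantified by luminescence.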

The nature of experiment [13]: UWB1.289-WTBRCA1 Cancer Cell Toxicity qHTS against the NCATS CANVASS Library (AID 1347354). The method, boiled down: as §3
Experiment [14] can be described thus: HEK-293 Cancer Cell Toxicity qHTS against the NCATS CANVASS Library (AID 1347355). In short, it runs like this: as §3
A short description of experiment [15]: HPAF-II 24hr Apoptosis Induction qHTS against the NCATS CANVASS Library (AID 1347356). In short, it runs like this:
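Cells seeded at 500 per well, then compounds pin-transferred in an 11-point concentration series. After 24 hours at 37 degrees C, Caspase-Glo 3/7 was added and luminescence measured following 15 min at room temperature.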

Experiment [16] is described as follows: HPAF-II 12hr Apoptosis Induction qHTS against the NCATS CANVASS Library (AID 1347358). The method, boiled down:
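Cells plated at 500 per well are dosed with compound and incubated 12 hours at 37 degrees C. Caspase-Glo 3/7 reagent is added and, after 15 min at room temperature, luminescence proportional to caspase activity is measured.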

Experiment [17] is described as follows: HEK293 24hr Apoptosis Induction qHTS against the NCATS CANVASS Library (AID 1347359). In short, it runs like this: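 Caspase-3/7 activation measured as luminescence from the DEVD-based Caspase-Glo reagent, 15 min at room temperature, following 24-hour compound treatment of HEK293 cells.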
Experiment [18] is described as follows: HEK293 12hr Apoptosis Induction qHTS against the NCATS CANVASS Library (AID 1347361). The method, boiled down:
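Apoptosis in HEK293 was scored as caspase-3/7 luminescence following 12 h treatment with a compound concentration series in qHTS format.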

In experiment [19] the test system is NAD(P)H diaphorase (Clostridium kluyveri). The experiment in a line: Diaphorse counterscreen qHTS: Assay Interference Panel against the NCATS CANVASS Library (AID 1347362). The method, boiled down: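 Counterscreen for coupling-enzyme interference: resorufin fluorescence from resazurin/NADH turnover, read after 5 min at room temperature. Compounds were tested over an 11-point series after 15 min dark preincubation with diaphorase in PBS-Tween.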
In general terms: The purpose of a counterscreen is to sort out artefacts and off-target activity.

Experiment [20] deals with Luciferin 4-monooxygenase (Photinus pyralis) (UniProt P08659). Description: Firefly luciferase counterscreen qHTS: Assay Interference Panel against the NCATS CANVASS Library (AID 1347363). In short, it runs like this:
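Luminescence inhibition readout: compounds (11-point qHTS) sat 15 min at room temperature with substrate mix (0.013 mM luciferin and ATP), then firefly luciferase was added and signal read 5 min later.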

The nature of experiment [21]: KB-8-5-11 Cancer Cell Toxicity qHTS against the NCATS CANVASS Library (AID 1347364). In short, it runs like this:
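Terse: KB-8-5-11, 500 cells/well, 72 hr, 37C/5% CO2, 11-pt titration, CellTiter-Glo readout; confirmatory runs ± 1uM tariquidar in medium.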

Experiment [22] can be described thus: KB-3-1 Cancer Cell Toxicity qHTS against the NCATS CANVASS Library (AID 1347366). The method, boiled down:
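Seed KB-3-1 cells at 500/well in DMEM with 10% FBS, add compounds, incubate 72 hr at 37C and 5% CO2, then add CellTiter-Glo and read luminescence after 10 minutes.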

Experiment [23] can be described thus: qHTS for ATAD5 Agonist screened against the NCATS CANVASS Library (AID 1347367). The method, boiled down: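 Step one plated reporter cells and let them acclimate 5hr. Step two pinned compounds with MMS as positive and 0.46% DMSO as negative control. After 16hr incubation, fluorescence viability then luminescence were read.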
Experiment [24] is described as follows: G06 Cancer Cell Toxicity qHTS against the NCATS CANVASS Library (AID 1347368). In short, it runs like this:
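Cells were plated at 500 per well, then compounds were added over an 11-point range. After 72 hr at 37C, CellTiterGlo was added and luminescence measured as ATP content.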

The nature of experiment [25]: MCF7 Cancer Cell Toxicity qHTS against the NCATS CANVASS Library (AID 1347369). The method, boiled down: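 Cytotoxicity is measured by ATP content: MCF7 cells at 500 per well receive an 11-point compound series and, after 72 hr at 37C, are lysed with CellTiterGlo for luminescence.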
Experiment [26] can be described thus: qHTS for ATAD5 Antagonist screened against the NCATS CANVASS Library (AID 1347370). The method, boiled down:
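Compounds (11-point) co-dosed with 10 µM 5-FUrd for 16 h at 37 °C onto HEK293T-ATAD5 luciferase reporter cells. Viability measured by CellTiter-Fluor fluorescence, then ATAD5 reporter signal by luminescence.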

Experiment [27] can be described thus: J3T Cancer Cell Toxicity qHTS against the NCATS CANVASS Library (AID 1347371). In short, it runs like this:
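Luminescence from CellTiterGlo, reporting cellular ATP, serves as the viability measure after 72 hr compound treatment of J3T canine glioma cells seeded at 500 cells/well.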

Experiment [28] deals with Nuclear receptor subfamily 1 group I member 3 (Homo sapiens) (UniProt Q14994). Description: qHTS for Constitutive Androstane Receptor (CAR) Antagonist screened against the NCATS CANVASS Library (AID 1347372). In short, it runs like this:
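Antagonist mode: compound added alongside 50 nM CITCO to HepG2-hCAR-CYP2B6 reporter cells, 24hr at 37C. Viability by CellTiter-Fluor fluorescence, then CAR-driven luciferase by ONE-Glo luminescence.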

The target is the same in experiment [29]. Description: qHTS for Constitutive Androstane Receptor (CAR) Agonist screened against the NCATS CANVASS Library (AID 1347373). The method, boiled down:
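Cells were plated and allowed to attach for 4hr, then dosed with compound in an 11-point series alongside 1.5uM PK11195. After 24hr at 37C, viability was measured fluorometrically and CAR-driven CYP2B6 reporter luminescence was recorded.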

Experiment [30] can be described thus: qHTS for Hypoxia signaling pathway (HIF-1) agonists against the NCATS CANVASS Library (AID 1347375). In short, it runs like this:
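Cells plated and rested 5 h, compounds pinned in DMSO across 11 concentrations, incubated 17 h at 37C, loaded with CCF4-AM for 2 h, fluorescence read at 460 and 530 nm, then CellTiter-Glo luminescence measured for viability and normalization.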

The nature of experiment [31]: 10-beta competent E. coli microbial cell viability qHTS against the NCATS CANVASS Library (AID 1347376). In short, it runs like this:
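Bacterial suspension diluted to 0.2 OD was dosed with compounds, 11-point series, then held overnight at 37C. BacTiter-Glo reagent was added, and after 20 min at room temperature ATP-dependent luminescence was measured.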

The nature of experiment [32]: qHTS for H2AX Agonists against the NCATS CANVASS Library (AID 1347378). In short, it runs like this: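 Following overnight seeding, CHO-K1 cells are incubated with a concentration series of compound for 3 hr at 37C (final DMSO 0.76%). Cells are then lysed, detection antibodies added, and emission ratio 665/620 nm recorded after 24 hr at room temperature.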
Experiment [33] can be described thus: Inflammasome Signaling qHTS Counterscreen: IL-1-beta AlphaLISA counterscreen against the NCATS CANVASS Library (AID 1347381). The method, boiled down: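 Purified IL-1-beta (4 pg/well) + compound, 11-pt conc. series; acceptor beads 6 ug/mL + biotin-Ab 0.6 nM final, 1 h RT; SA-donor 24 ug/ml final, 30 min dark RT; read ex 680/em 615.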
Experiment [34] in a line: Cytotoxicity qHTS for assessment of Hepg2 cells membrane integrity screened against the NCATS CANVASS Library (AID 1347387). The method, boiled down: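 Cells were seeded at 2000 per well and left overnight to attach. Compounds were pin-transferred to give 0.59 nM - 46 uM in an 11-point series and incubated 5 hr at 37C. CytoTox-ONE reagent was added and, after 10 min at room temperature, fluorescence (ex 560, em 590 nm) was read.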

The nature of experiment [35]: qHTS assay for small molecule disruptors of mitochondrial membrane potential screened against the NCATS CANVASS Library (AID 1347389). The method, boiled down: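 Mitochondrial depolarization in HepG2 cells is scored as a falling aggregate-to-monomer fluorescence ratio after 1 hr compound exposure and 30 min staining with Mito-MPS dye at 37C, each compound tested as an 11-point titration.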

Experiment [36] in a line: qHTS for activators of Nrf2/ARE signaling pathway screened against the NCATS CANVASS Library (AID 1347391). The method, boiled down: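 Beta-lactamase reporter signal, read as 460 and 530 nm emission under 405 nm excitation after 2 h CCF4 loading, reflected ARE activation in HepG2 cells treated 16 h with an 11-point series.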
Experiment [37] is described as follows: qHTS for activators of dead-cell proteases activity screened against the NCATS CANVASS Library (AID 1347392). The method, boiled down:
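Luminescent dead-cell protease readout (AAF-aminoluciferin, 15 min, room temperature) after 5 h compound treatment of HepG2 cells (2000/well, pre-attached 18 h). Eleven concentrations.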

Experiment [38] in a line: qHTS for inhibitors of Wild type Zika virus screened against the NCATS CANVASS Library (AID 1347396). The method, boiled down: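 Luminescent CellTiter Glo read-out of virus-induced cytotoxicity, 72 h post-infection, in Vero 766 cells. Compounds were tested at 11 concentrations; uninfected, vehicle-treated wells defined 100% inhibition.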
Experiment [39] is described as follows: qHTS for inhibitors of Rabies Virus screened against the NCATS CANVASS Library (AID 1347402; calls by dose curve).

Records with an inconclusive call do not appear. The source holds several records for some structures; these can differ, active in one and inactive in another. Activity calls are given as the source filed them. Unless noted, calls come from the whole dose curve; as a rule, active = well fitted curve in the direction sought with a large enough effect; inconclusive = small, poorly fitted or top-dose-only effect, or another doubt; inactive = no such curve, though single readings can be large; an effect the other way counts as inactive or inconclusive.

Nuclear receptor subfamily 1 group I member 3 (Homo sapiens), sequence (Q14994 whole entry, looked up): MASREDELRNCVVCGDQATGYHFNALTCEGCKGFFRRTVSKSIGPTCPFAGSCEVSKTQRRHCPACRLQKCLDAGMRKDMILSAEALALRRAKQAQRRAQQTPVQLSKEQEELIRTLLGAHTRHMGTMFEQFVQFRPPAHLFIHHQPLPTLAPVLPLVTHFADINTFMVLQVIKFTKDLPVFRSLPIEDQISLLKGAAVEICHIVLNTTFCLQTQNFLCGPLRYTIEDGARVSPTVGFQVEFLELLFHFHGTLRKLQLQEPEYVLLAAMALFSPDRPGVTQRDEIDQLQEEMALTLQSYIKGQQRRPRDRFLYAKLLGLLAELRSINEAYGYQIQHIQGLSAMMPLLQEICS
Luciferin 4-monooxygenase (Photinus pyralis), sequence (P08659 whole entry, looked up): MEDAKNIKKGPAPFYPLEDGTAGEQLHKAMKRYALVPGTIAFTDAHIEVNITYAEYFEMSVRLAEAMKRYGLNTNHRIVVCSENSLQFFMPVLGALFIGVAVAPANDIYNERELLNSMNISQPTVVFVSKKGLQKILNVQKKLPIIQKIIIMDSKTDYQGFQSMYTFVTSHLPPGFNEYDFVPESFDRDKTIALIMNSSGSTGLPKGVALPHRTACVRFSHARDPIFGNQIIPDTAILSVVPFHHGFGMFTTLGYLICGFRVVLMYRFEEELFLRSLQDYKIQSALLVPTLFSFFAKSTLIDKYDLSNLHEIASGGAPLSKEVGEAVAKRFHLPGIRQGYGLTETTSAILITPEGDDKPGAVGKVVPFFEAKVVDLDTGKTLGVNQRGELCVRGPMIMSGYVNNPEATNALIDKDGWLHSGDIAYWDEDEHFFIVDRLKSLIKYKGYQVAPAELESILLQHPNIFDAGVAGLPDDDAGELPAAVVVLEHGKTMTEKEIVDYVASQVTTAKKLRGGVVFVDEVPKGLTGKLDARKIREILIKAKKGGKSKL

As to `COC(=O)C1=C[C@H]([C@@H](C)[C@H](OC)c2ccccc2Br)[C@H]2[C@H]1c1ccccc1N2C`, the compound was classed as inactive in experiment [1] and in [2]. Also, the Potency in experiment [3] was 1.9 µM (active) and inactive.
Turning to `CCCC[C@@H]1CC[C@H]2CCCC(CCC)N12` (some centres undefined), the Potency in experiment [4] is 49.3 µM (active). Moreover, the Potency entry in [5], in experiment [6], in [7], in experiment [8], in experiment [9] and in [10] was “inactive” in each case. Further, the Potency result in [11], in [12], in experiment [13], in experiment [14], in [17] and in [18] was “inactive” throughout. For the same compound, the Potency result in experiment [21], in experiment [22], in [23], in [24], in experiment [25] and in experiment [26] was “inactive” throughout. For the same compound, the Potency entry in experiment [27], in [28], in [30], in [32], in experiment [35] and in experiment [36] was “inactive” in each case. In addition, the Potency result in [37] and in [38] was “inactive” each time. Besides, the call in [15], in experiment [16], in experiment [19], in experiment [20], in experiment [29] and in experiment [31] was inactive. Besides, the result in experiment [33], in [34] and in experiment [39] was inactive.
